Screening data deposited in PubChem by National Center for Advancing Translational Sciences (NCATS).
FLuc inh = Firefly luciferase inhibition profiling of diverse chemical library using quantitative high-throughput screening | purified P. pyralis luciferase, luminescence, biochemical | Potency, µM (doses to about 115 µM), hits mostly inhibitors | 76,000 compounds, 2.5% hits; also: nearly all actives have a fitted effect of over 65% in size
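Luminescence read by CCD imaging after purified firefly luciferase (10nM final) was added to substrate buffer holding 10uM D-luciferin and 10uM ATP, pH 7.5, pre-dosed with compound.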
hNpr1 antagonist = Natriuretic polypeptide receptor (hNpr1) antagonism - Primary qHTS; 76,000 compounds, 1.6% hits; AID 1347048, 2019; Atrial natriuretic peptide receptor 1 (Homo sapiens), P16066; HEK293 hNpr1 GloSensor cGMP, ANP-stimulated luminescence; Potency, µM (titrated, usually from 46.3 µM), most hits filed as inhibitors; calls by dose curve; also: nearly all actives have a fitted effect of over 60% in size
Target sequence (P16066 whole entry, looked up): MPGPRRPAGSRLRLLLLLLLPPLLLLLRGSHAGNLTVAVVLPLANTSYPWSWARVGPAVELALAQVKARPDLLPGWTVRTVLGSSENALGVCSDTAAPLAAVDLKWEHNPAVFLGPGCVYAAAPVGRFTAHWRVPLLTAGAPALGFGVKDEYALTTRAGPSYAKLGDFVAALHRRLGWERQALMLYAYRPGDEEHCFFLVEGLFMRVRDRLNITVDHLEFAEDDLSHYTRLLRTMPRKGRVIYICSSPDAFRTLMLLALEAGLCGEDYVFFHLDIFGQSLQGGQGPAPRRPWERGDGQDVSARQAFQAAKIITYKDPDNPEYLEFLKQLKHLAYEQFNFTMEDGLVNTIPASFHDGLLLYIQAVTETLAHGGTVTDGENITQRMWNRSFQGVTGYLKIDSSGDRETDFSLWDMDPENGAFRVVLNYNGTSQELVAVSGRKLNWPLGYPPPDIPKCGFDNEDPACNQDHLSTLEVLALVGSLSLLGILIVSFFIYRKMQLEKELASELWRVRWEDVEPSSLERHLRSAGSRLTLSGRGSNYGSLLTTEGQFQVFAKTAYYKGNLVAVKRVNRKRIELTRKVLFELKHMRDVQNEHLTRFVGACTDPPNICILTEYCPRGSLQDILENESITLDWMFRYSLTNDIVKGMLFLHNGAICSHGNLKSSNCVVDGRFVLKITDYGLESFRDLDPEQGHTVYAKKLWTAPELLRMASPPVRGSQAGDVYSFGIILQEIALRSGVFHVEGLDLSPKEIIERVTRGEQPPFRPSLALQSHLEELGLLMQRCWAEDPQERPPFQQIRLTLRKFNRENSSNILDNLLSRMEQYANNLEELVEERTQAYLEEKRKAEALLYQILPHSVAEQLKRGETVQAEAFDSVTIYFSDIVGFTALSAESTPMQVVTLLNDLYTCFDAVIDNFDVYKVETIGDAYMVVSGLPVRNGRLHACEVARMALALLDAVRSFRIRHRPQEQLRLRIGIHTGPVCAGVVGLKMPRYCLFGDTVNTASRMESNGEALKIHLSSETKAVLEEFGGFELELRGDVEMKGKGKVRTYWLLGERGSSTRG
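Compound pre-incubated 30 min at room temperature on GloSensor-loaded HEK293 cells stably carrying hNpr1 and the pGS-40F cGMP biosensor. Stimulation uses hNppA at 0.1 nM final; luminescence is taken at baseline and 20 min post-agonist.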
3T3 cytotox = Cytotoxic Profiling in NIH 3T3 Cell Line of Diverse Libraries Using Quantitative High-Throughput Screening; NIH 3T3 viability, CellTiter-Glo ATP luminescence, 48-72 h; Potency, µM (series often up to 96.7 µM), hits mostly inhibitors; 94,000 compounds, 4.3% hits; also: nearly all actives have a fitted effect of over 55% in size
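Luminescent ATP readout (CellTiter-Glo, 10 min RT) after 48 or 72 hr compound exposure of NIH 3T3 cells seeded at 400 cells/well in 1536-well format; quantitative HTS.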
HEK cytotox = Cytotoxic Profiling in HEK 293 Cell Line of Diverse Libraries Using Quantitative High-Throughput Screening; HEK 293 viability, ATP luminescence (CellTiter-Glo), 48-72 h; Potency, µM (titrated, usually from 115 µM), hits mostly inhibitors; 94,000 compounds, 6.6% hits; AID 1345083, 2018; also: nearly all actives have a fitted effect of over 60% in size
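250 HEK 293 cells/well; compound by pintool; incubated 48 or 72 hr at 37 degree Celsius; CellTiter-Glo added, 10 min RT, luminescence imaged.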
Of the large screens only hits and unclear results are named; the others gave an inactive call. Compounds with a hit are over-represented: about 11% of the library has one in this group of screens. Unless noted, calls follow the shape of the dose curve; as a rule, active = well fitted curve in the direction sought with a large enough effect; inconclusive = small, poorly fitted or top-dose-only effect, or another doubt; inactive = no such curve, though single readings can be large; an effect the other way counts as inactive or inconclusive.

Cc1ccc(CN2Cc3[nH]cnc3C[C@H]2C(=O)NCc2ccc(C(F)(F)F)cc2)cc1	3T3 cytotox 100µM, HEK cytotox 71µM
Cc1ccc(Nc2ccnc(N3CCCC(C(=O)N4CCCC4)C3)n2)cc1 (centres undefined)	3T3 cytotox 28.2µM, HEK cytotox inconclusive (no result: FLuc inh, hNpr1 antagonist)
CCCN1CCc2nc(C(=O)Nc3nc(C)cs3)oc2CC1	FLuc inh 20µM, HEK cytotox inconclusive
O=C(NCCC1=CCCCC1)C1CCN(C(=O)c2ncn3c2COC(c2ccc(Cl)cc2)C3)CC1 (centres undefined)	FLuc inh inconclusive, HEK cytotox inconclusive
COC(=O)[C@@H]1Cc2c([nH]c3ccccc23)[C@H]2C[C@@H](N3CCOCC3)C[C@@H](c3ccccc3)N21	3T3 cytotox inconclusive, HEK cytotox inconclusive
COc1ccccc1CNC[C@H]1Cn2c(-c3cccc(Cl)c3)cnc2CO1	3T3 cytotox inconclusive, HEK cytotox 79.4µM
COc1ccc(C(=O)NC2CCN(C(=O)c3ccc(-c4cccc(OC)c4)cc3)CC2)cc1	HEK cytotox inconclusive (no result: FLuc inh, hNpr1 antagonist)
Cc1cccc(NC(=O)Cn2c(=O)n(-c3ccccc3)c(=O)c3c2cc(C)n3C)c1	none
CC(C)c1ccc(C(=O)NCc2ccnc3[nH]ccc23)cc1	FLuc inh 25.1µM, 3T3 cytotox inconclusive, HEK cytotox inconclusive
COc1ccccc1CN1CCc2nc(C(=O)Nc3nc(C)cs3)oc2CC1	FLuc inh 25µM, 3T3 cytotox inconclusive, HEK cytotox inconclusive
COCCn1c(C)cnc1CC1CCCN(C(=O)C2(c3ccc(OC)cc3)CC2)C1 (centres undefined)	none
Fc1ccc(CNC[C@H]2Cn3c(-c4ccc(Cl)cc4)cnc3CO2)cc1	hNpr1 antagonist inconclusive, 3T3 cytotox inconclusive, HEK cytotox 79.4µM
O=C(C1CCN(Cc2ccccc2-c2ccccc2F)CC1)N1CCOCC1	none (no result: FLuc inh, hNpr1 antagonist)
c1cc(-c2cc(-c3cn[nH]c3)cn3cncc23)ccn1	3T3 cytotox 28.2µM, HEK cytotox 35.5µM
O=C(Nc1ccc([C@@H](O)[C@H]2COCC(=O)N2Cc2ccc(F)cc2)cc1)c1ccccc1	3T3 cytotox inconclusive, HEK cytotox 100µM
Cc1cnc(N2CC3CCC(C2)N3CC(F)(F)F)s1	none (no result: FLuc inh, hNpr1 antagonist)
COc1ccc(OC)c([S+](=O)([O-])c2nnn3c2nc(N2CCCCC2)c2ccccc23)c1	HEK cytotox inconclusive (no result: FLuc inh, hNpr1 antagonist)
CCc1ccc(NC(=O)c2cc3n(n2)CC(c2ccc4c(c2)OCO4)OC3)cc1 (centres undefined)	FLuc inh inconclusive, hNpr1 antagonist 11µM, 3T3 cytotox inconclusive, HEK cytotox 32µM
c1ccc(-c2noc(CC3CCOC4(CCN(Cc5cccnc5)CC4)C3)n2)cc1 (centres undefined)	hNpr1 antagonist inconclusive, 3T3 cytotox inconclusive, HEK cytotox 25.1µM
Cc1ccc(S(=O)(=O)N2CC(C(=O)NCc3ccncc3)C3(CCOCC3)C2)c(C)c1 (centres undefined)	none
COc1ccccc1C(O)c1nc(Nc2ccc(C(C)C)cc2)n[nH]1 (centres undefined)	3T3 cytotox inconclusive, HEK cytotox 100µM
CC(C)(Oc1nn(Cc2cccc(Cl)c2)c2ccccc12)C(=O)NCCCn1ccnc1	hNpr1 antagonist inconclusive, 3T3 cytotox 31.6µM, HEK cytotox 50.1µM
CC(=O)Nc1ccc(CN2CCN(c3cc(Cl)ncn3)C(=O)C2)cc1	3T3 cytotox 35µM, HEK cytotox 10µM
CCCN(C)c1nccnc1OC1CCN(C(=O)c2ccc(OC)nc2OC)C1 (centres undefined)	FLuc inh 22.4µM, HEK cytotox inconclusive
O=C1c2cnc(-c3ccsc3)nc2OCCN1CC1CC1	FLuc inh inconclusive, HEK cytotox inconclusive
CCc1nc2c(c(-c3ccc(O)cc3)n1)CCN(C(=O)Cc1ccc(F)cc1)CC2	none (no result: FLuc inh, hNpr1 antagonist)
COCC1(C(=O)N2CCOC(c3ccc4cc(OC)ccc4c3)C2)CCC1 (centres undefined)	FLuc inh 20µM, 3T3 cytotox inconclusive, HEK cytotox inconclusive
O=C(Cc1ccccc1)Nc1ccc([C@@H](O)[C@H]2COCC(=O)N2Cc2ccccc2)cc1	none
COc1ccc(NC(=O)O[C@@H]2C=C[C@H](c3c(C)nn(-c4ccc(F)cc4)c3C)C2)cc1	FLuc inh inconclusive, 3T3 cytotox inconclusive, HEK cytotox inconclusive
COc1ccc(C(=O)Nc2ccc([C@H]3OCC(=O)N(C)[C@@H]3CO)cc2)cc1	FLuc inh 71µM
COc1ccc(-c2cc(-c3cnc4[nH]ccc4c3)cn3cncc23)cc1	FLuc inh inconclusive, 3T3 cytotox 79.4µM, HEK cytotox inconclusive
CN1CCC(N2CCC(O)(c3csc(CN4CCc5ccccc5C4)n3)CC2)CC1	3T3 cytotox 56µM, HEK cytotox 40µM
Cc1nn2c(c1-c1ccccc1C(C)C)N(C(=O)Cc1ccc3c(c1)OCO3)CCC2	3T3 cytotox 40µM, HEK cytotox inconclusive
O=C(c1ccccc1)N1CCC(n2cc(-c3nc(-c4ccccc4)no3)nn2)CC1	3T3 cytotox 40µM, HEK cytotox inconclusive
COc1ccc(-c2nc3cc(C)ccc3cc2CN2CCN(C)C(=O)C2)cc1OC	HEK cytotox inconclusive
Clc1cccc(-c2cnc([C@@H]3COCCN3Cc3ccccc3)[nH]2)c1	hNpr1 antagonist inconclusive, 3T3 cytotox 79µM, HEK cytotox 100µM
Cc1nn(-c2ccccc2)c2c1C(C(C)C)N(C1CCN(C(=O)Cc3cccc(Cl)c3)CC1)C2=O (centres undefined)	none (no result: FLuc inh, hNpr1 antagonist)
O=C(NCc1ccc(F)cc1)C1CCCN(c2nc3ncccc3o2)C1 (centres undefined)	none
CC(C)C1=NOC2(CCCN(CC3CCCCC3)C2)C1 (centres undefined)	none (no result: FLuc inh, hNpr1 antagonist)
Cc1csc(NC(=O)c2nc3c(o2)CCN(Cc2ccc(C#N)cc2)CC3)n1	FLuc inh 22.4µM, hNpr1 antagonist inconclusive, 3T3 cytotox inconclusive, HEK cytotox inconclusive
COCCN1CCC2(C1)CN(C)c1ccc(C(=O)NCc3ccccc3)cc12 (centres undefined)	FLuc inh 20µM, 3T3 cytotox inconclusive, HEK cytotox inconclusive
O=C(Cc1cccc(Cl)c1)NC1CCN(C(=O)c2ccc(-c3cncnc3)cc2)CC1	none (no result: FLuc inh, hNpr1 antagonist)
N#Cc1ccc(CNC(=O)[C@@H]2Cc3nc[nH]c3CN2Cc2ccc(C(F)(F)F)cc2)cc1	none
CCOc1cc2c(cn1)NCCN(Cc1ccc3[nH]ccc3c1)C2	HEK cytotox inconclusive
CC(C)(Oc1nn(Cc2cccc(Cl)c2)c2ccccc12)C(=O)NCCN1CCOCC1	3T3 cytotox inconclusive, HEK cytotox 50.1µM
Cc1nn(-c2ccccc2)c2c1C(C1CC1)N(CC1CN(C(=O)NC(C)C)C1)C2=O (centres undefined)	HEK cytotox inconclusive (no result: FLuc inh, hNpr1 antagonist)
